# Bioassay records as filed in PubChem BioAssay.
# UDG counterscr – UDG inhibition counter-screen. FRET deamination/UDG coupled assay, UDG read, 4 h. Potency, µM (doses to about 115 µM), inactives show top-dose activity change, negative = inhibition, hits mostly inhibitors. hit rate 0.14% among 91,000; note: nearly all actives have a fitted effect of over 65% in size
# AID inhibitor – blocks human AID cytidine deaminase activity | Q9GZX7 | AID deamination FRET fluorescence, UDG-coupled, 4 h | AID 1347428 | hit rate 0.32% among 91,000 | Potency, µM (highest dose often 115 µM), most hits filed as inhibitors; note: nearly all actives have a fitted effect of over 25% in size
# Target sequence (Q9GZX7 whole entry, looked up): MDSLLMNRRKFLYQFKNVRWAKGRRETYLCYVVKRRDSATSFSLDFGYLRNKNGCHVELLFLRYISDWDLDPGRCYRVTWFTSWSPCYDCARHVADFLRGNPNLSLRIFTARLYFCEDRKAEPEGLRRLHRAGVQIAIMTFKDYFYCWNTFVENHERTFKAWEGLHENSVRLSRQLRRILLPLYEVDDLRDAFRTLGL
# The depositor's hits bear a star; i = inactive; ? = inconclusive; [ ] = another dose, or the depositor's remark. The list is not random: actives were taken first. Their share in the collection is about 0.47%. Calls come from the whole dose curve; as a rule, active = well fitted curve in the direction sought with a large enough effect; inconclusive = small, poorly fitted or top-dose-only effect, or another doubt; inactive = no such curve, though single readings can be large; an effect the other way counts as inactive or inconclusive. % is set by controls: 0 for no effect and ±100 for the full control effect; potency is the fitted concentration of half-maximal effect.
SMILES,UDG counterscr,AID inhibitor
CCOc1ccc(-c2noc(CSc3nnc(Cc4ccccc4)n3-c3ccc(F)cc3)n2)cc1,-22.9%,?
COc1ccccc1CNC(=O)c1nc(-c2ccccc2)oc1C,-5.1%,i
Cc1ccc(NC(=O)Cc2nnc(SCC(=O)NC34CC5CC(CC(C5)C3)C4)n2C)cc1C,89.1µM*,i
CCC1CCCCN1S(=O)(=O)c1cc2c3c(c1)CC(=O)N3CCC2 (stereo unspecified),89.1µM*,i
CCC(C)(C)C1CCc2c(sc(NC(=O)C3CC3c3ccccc3)c2C#N)C1 (stereo unspecified),-17.6%,i
COc1cccc(-n2c(SCC(=O)Nc3cccc(C)c3)nc3c([nH]c4ccccc43)c2=O)c1,-19.2%,12.6µM*
CCc1ccc(OCCCSc2nc(-c3ccc(C(C)(C)C)cc3)nc3cc(=O)[nH]n23)cc1,-22.2%,79.4µM*
Cc1cc(S(=O)(=O)C(CNC(=O)COc2ccccc2)c2cccs2)ccc1F (stereo unspecified),0.4%,i
CCc1ccc(-n2c(Cc3ccccc3)nnc2SCc2nc(-c3cccs3)no2)cc1,?,39.8µM*
CCn1nccc1-c1cc(C(=O)O)c2cccc(C)c2n1,1.5%,i
O=C(CSc1nc(-c2ccc(F)cc2)nc2c1Cc1ccccc1O2)Nc1cccc(C(=O)O)c1,-0.5%,39.8µM*
CCn1cc(-c2cc(C(=O)OC)c3ccccc3n2)c(C)n1,-2.9%,i
Cn1c(NCc2ccc3c(c2)OCO3)nc2c1c(=O)n(Cc1ccccc1)c(=O)n2C,-9.4%,?
CC1CCCc2sc(N)c(C#N)c21 (stereo unspecified),-17.2%,i
CCOc1ccc(-c2nn(-c3ccccc3)cc2C2NC(=O)NC(C)=C2C(=O)OC(C)C)cc1 (stereo unspecified),?,44.7µM*
COc1ccc(N(C)C(=O)c2cc3c(s2)-c2ccccc2OC3)cc1,-8.6%,44.7µM*
Cc1ccc(NC(=O)c2cc(S(=O)(=O)N3CCCc4ccccc43)ccc2F)cc1F,?,i
Cn1c(SCc2ccc(F)cc2)nc2ccc(C(=O)NCc3ccc(Cl)cc3)cc21,-11.6%,?
O=C(CCS(=O)(=O)c1nc(-c2cccs2)cc(C(F)(F)F)n1)Nc1ccc(OC(F)(F)F)cc1,-24.2%,10µM*
OCCNc1nc(Nc2ccc(Br)cc2)nc2nccnc12,-4.0%,?
Cc1ccc2c(c1)Oc1ccc(S(=O)(=O)N(C)Cc3ccccc3)cc1C(=O)N2,13.5%,i
NNc1nncc2ccccc12,35.5µM*,44.7µM*
CCCNc1c(NC(=O)c2ccc(OCC)c(OCC)c2)c(=O)oc2ccccc12,2.3%,i
COc1ccc(-c2noc(CSc3nnc(-c4ccccc4)n3C)n2)cc1,-23.7%,i
CCC(CC)NC(=O)COC(=O)c1cc(S(=O)(=O)N(CC)CC)ccc1N1CCCCC1,7.0%,i
SMILES,UDG counterscr,AID inhibitor
O=C(Nc1nonc1-c1ccc2c(c1)CCCC2)c1ccco1,24.4%,i
CC(C)Oc1ccc(CNC(=O)Nc2ccc3c(c2)N(C)C(=O)c2ccccc2S3)cc1,-14.3%[57.5 µM],?
Cc1nc2nc(SCC(=O)NCc3ccccc3Cl)nn2c(C)c1Cc1ccccc1,0.2%,?
COc1cccc(N2CCN(C(=O)CCS(=O)(=O)c3ccc4c(c3)CC(=O)N4C)CC2)c1,?,i
Cc1nc2c(C(=O)NCc3ccccc3)cnn2c(C)c1Cc1ccc(F)cc1,-22.3%,?
CCOc1ccc(C(=O)c2cn(CC(=O)Nc3ccc4c(c3)OCO4)c3ccc(OCC)cc3c2=O)cc1,4.4%,i
CCCC[N+](CCCC)(CCCC)CCCC,2.0%,i
CCOc1ccccc1NC(=O)C(CC)Sc1nc2ncccc2[nH]1 (stereo unspecified),-2.2%[57.5 µM],i
COc1cccc(CNC(=O)C2CCCN(c3nc4ccccc4n4cccc34)C2)c1 (stereo unspecified),-6.3%[57.5 µM],i
Cn1c(SCc2ccc(F)cc2)nc2ccc(C(=O)NCc3ccc(F)cc3)cc21,0.5%,28.2µM*
COc1ccc(CNC(=O)C(=O)NCC(c2ccc3c(c2)OCO3)N2CCOCC2)cc1 (stereo unspecified),1.2%[57.5 µM],i
COC(=O)C1=C(C)NC(=O)NC1c1cn(-c2ccccc2)nc1-c1ccc(OC)c(Cl)c1 (stereo unspecified),-20.7%,i
Cc1ccc(C)c(N2CCN(CCCNC(=O)c3cnn(-c4ccc(F)cc4)c3C3CCN(C(=O)OC(C)(C)C)CC3)CC2)c1,-28.3%,28.2µM*
CCc1ccc2oc(=O)cc(CN3CCN(CC(=O)N4CCCCC4)CC3)c2c1,-3.0%,i
Cc1ccc(CNC(=O)C2CCCN(c3nc4ccccc4n4cccc34)C2)cc1 (stereo unspecified),-8.6%[57.5 µM],79.4µM*
Cc1cc(OS(C)(=O)=O)cc2c1C(=O)/C(=C/c1ccccc1F)O2,-9.0%,i
CC1CCCC(NC(=O)c2ccc(NC(=O)CC#N)cc2)C1C (stereo unspecified),-7.4%,i
CCOC(=O)N1CCc2c(sc3c2c(=O)n(-c2ccc(CC)cc2)c(=O)n3Cc2cccc(Cl)c2)C1,-5.3%[57.5 µM],i
Cc1oc(-c2ccccc2Cl)nc1CS(=O)(=O)CC(=O)NC(C)CCc1ccccc1 (stereo unspecified),-24.7%,20µM*
N.N.N.N.N.N.N.N.N.N.N.N.N.N.O.O.[Ru+4].[Ru+5].[Ru+5],31.6µM*,22.4µM*
Cn1cc(C(=O)N2CCN(c3cccc(C(F)(F)F)c3)CC2)c2c3ccccc3n(C)c2c1=O,79.4µM*,?
N#C/C(=C\c1ccc(-c2ccc(Cl)cc2Cl)o1)c1nc2ccccc2[nH]1,-6.3%,i
COCCNC(=O)c1ccc2c(c1)N(Cc1c(F)cccc1Cl)C(=O)c1ccccc1S2,-11.3%,i
C1CCN(C2(CNC3CCCC3)CCCCC2)CC1,-0.2%,i
Cc1cc(Nc2cccc(C(F)(F)F)c2)nc2ccc(NC(=O)Cc3ccc(Cl)cc3)cc12,-16.8%,35.5µM*
SMILES,UDG counterscr,AID inhibitor
Cc1ccc(C)c(N2CCN(C(=O)c3cn(CC(C)C)c(=O)c4c3c3ccccc3n4C)CC2)c1,?,28.2µM*
CN(C)c1ccc(C(=O)NCc2ccc3c(c2)CCN3C(=O)c2ccccc2)cc1,79.4µM*,i
CC(=O)N1CCc2c(sc3c2c(=O)n(Cc2ccccc2)c(=O)n3Cc2ccccc2Cl)C1,-28.7%,22.4µM*
Cn1c(CC(=O)Nc2ccccc2)nnc1SCC(=O)NC12CC3CC(CC(C3)C1)C2,8.1%,i
CCN(CC)c1ccc(C(=O)NCc2ccc3c(c2)CCN3C(=O)c2ccccc2)cc1,18.6%,i
COc1ccccc1Cc1nc2ccccc2nc1SCC(=O)N1CCc2ccccc21,0.3%,i
Cc1ccc(Cc2c(C)nc3c(-c4ccccc4)c(C)[nH]n3c2=O)cc1,-4.8%,i
Cc1ccc(NC(=O)c2cccc(NC(=O)NC(C)C)c2)cc1Cl,0.0%,i
Cc1cccc(N(CC(=O)N(C)Cc2ccccc2)S(=O)(=O)c2ccccc2)c1C,-9.7%,35.5µM*
COc1cccc(CNC(=O)C(C)Oc2ccccc2)c1 (stereo unspecified),-5.7%,i
C[N+]1(CCCCCCCCCCCCCO)CCCC1,3.1%,i
CC(=O)N1CCN(C(C(=O)O)c2cn(CC(=O)O)c3ccccc23)CC1 (stereo unspecified),2.4%,i
Cc1ccc(C)c(Nc2nn3c(=O)c4ccc(C(=O)NCc5cccs5)cc4nc3s2)c1,-19.7%,39.8µM*
COc1ccccc1Nc1nn2c(=O)c3ccc(C(=O)NCCCOC(C)C)cc3nc2s1,3.3%,i
